Screens deposited in PubChem BioAssay by National Center for Advancing Translational Sciences (NCATS).
Compounds with a hit are over-represented: about 0.92% of the library has one in this group of screens.
TDP1 block = qHTS Assay for Inhibitors of Tyrosyl-DNA Phosphodiesterase (TDP1); recombinant TDP1, AlphaScreen DNA substrate cleavage; Potency, µM (titrated, usually from 130 µM), for inactives: top-dose activity change, negative = inhibition, usual class: inhibitors; 0.28% of 350,000 active; further: nearly all actives have a fitted effect of over 40% in size
Target sequence (Q9NUW8 whole entry, looked up): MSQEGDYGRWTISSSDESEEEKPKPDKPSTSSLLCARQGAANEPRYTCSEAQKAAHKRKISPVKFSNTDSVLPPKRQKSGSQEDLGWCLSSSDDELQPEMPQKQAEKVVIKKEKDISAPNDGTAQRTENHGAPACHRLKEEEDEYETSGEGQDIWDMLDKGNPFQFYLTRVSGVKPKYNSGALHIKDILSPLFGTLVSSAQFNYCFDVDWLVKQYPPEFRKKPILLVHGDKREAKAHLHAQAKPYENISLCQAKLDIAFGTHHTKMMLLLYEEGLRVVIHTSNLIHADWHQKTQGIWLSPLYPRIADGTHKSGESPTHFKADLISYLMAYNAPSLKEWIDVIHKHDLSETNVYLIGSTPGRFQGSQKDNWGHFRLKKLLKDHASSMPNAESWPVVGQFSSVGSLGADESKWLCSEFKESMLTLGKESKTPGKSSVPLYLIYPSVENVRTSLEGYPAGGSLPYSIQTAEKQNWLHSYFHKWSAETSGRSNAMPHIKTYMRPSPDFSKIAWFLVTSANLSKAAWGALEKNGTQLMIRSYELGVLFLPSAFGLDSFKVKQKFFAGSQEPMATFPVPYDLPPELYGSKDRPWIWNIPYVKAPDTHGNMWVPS
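Enzyme-compound mixtures sat 15 min at room temperature, followed by a 5 min reaction with 15 nM final substrate and 10 min with AlphaScreen beads. Recombinant human Tdp1 was used at 1 nM final.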
BLM helicase inh = qHTS Assay for Inhibitors of Bloom's syndrome helicase (BLM) | AID 2528, 2010 | 0.2% of 350,000 active | recombinant BLM DNA unwinding, fluorescence dequenching | Potency, µM (doses to about 56.1 µM), for the others: at the top dose activity change, negative = inhibition, actives largely listed as inhibitors;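 further: plate controls were vehicle for no effect and no enzyme for full effect; nearly all actives have a fitted effect of over 35% in size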
FEN1 inh = qHTS Assay for the Inhibitors of Human Flap endonuclease 1 (FEN1) | P39748 | Recombinant FEN1 flap cleavage, fluorescence, 15 min | Potency, µM (titrated, usually from 114 µM), for inactives: at the top dose activity change, negative = inhibition, hits mostly inhibitors | 0.35% of 390,000 active | AID 588795, 2011; further: nearly all actives have a fitted effect of over 65% in size
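FEN1 at 10 nM preincubated with compounds 15 min at room temperature, then flap DNA substrate added at 50 nM final. Signal read at 0 and 15 min; concentration-response fitted with four-parameter Hill equation.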
RECQ1 inh-1 = qHTS Assay for Inhibitors of RecQ-Like Dna Helicase 1 (RECQ1) | ATP-dependent DNA helicase Q1 (Homo sapiens), P46063 | RECQ1 DNA unwinding, red fluorescence kinetic read | Potency, µM (series often up to 57.3 µM), for the others: top-dose activity, negative = inhibition, most hits filed as inhibitors | 0.54% of 240,000 active | AID 2549, 2010;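 further: plate controls were vehicle for no effect and no enzyme for full effect; nearly all actives have a fitted effect of over 30% in size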
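RECQ1T1 50 nM; forked duplex (20 bp + 30-nt ss tails) 200 nM, ATP 2 mM final; pH 8.0, 2 mM MgCl2, 2.5 ug/ml poly(dI-dC); 15 min compound preincubation; discontinuous kinetic read over 2 h at RT.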
APE1 inh = qHTS Assay for Inhibitors of the Human Apurinic/apyrimidinic Endonuclease 1 (APE1) | DNA repair nuclease/redox regulator APEX1 (Homo sapiens), P27695 | recombinant APE1, TAMRA/BHQ-2 abasic DNA cleavage fluorescence | Potency, µM (titrated, usually from 65.8 µM), inactives show at the highest dose activity change, negative = inhibition, actives largely listed as inhibitors | 0.35% of 350,000 active | AID 2517, 2012;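 further: plate controls were vehicle for no effect and reference inhibitor for full effect; nearly all actives have a fitted effect of over 55% in size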
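0.75 nM APE1 + cpd, 15 min RT; start w/ 50 nM TAMRA/BHQ-2 THF-abasic dsDNA; kinetic fluor 525/598 nm ×3 reads @60 s; Δ(read3−read1); normalized to DMSO and NSC13755 control wells.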
RECQ1 conf = Confirmation qHTS Assay for Inhibitors of RecQ-Like Dna Helicase 1 (RECQ1). shares compounds with RECQ1 inh-1. RECQ1 helicase DNA unwinding, fluorescence. 28% of 610 active. AID 2708, 2010. Potency, µM (top dose mostly 229 µM), inactives show at the top dose activity change, negative = inhibition, usual class: inhibitors; further: nearly all actives have a fitted effect of over 45% in size
ADP FP counter = Counterscreen for RECQ1 Inhibitors: ADP Fluorescence Polarization Displacement Assay. shares compounds with RECQ1 inh-1. AID 2711, 2010. Potency, µM (doses to about 228 µM), without a hit: at the highest dose activity change, negative = inhibition, hits mostly inhibitors. ADP fluorescence polarization displacement counterscreen. 27% of 530 active; further: nearly all actives have a fitted effect of over 45% in size
RECQ1 inh-2 = Confirmation qHTS Assay for Inhibitors of RecQ-Like Dna Helicase 1 (RECQ1) - Round 2 Cherry Picks; 15% of 1,100 active; Potency, µM (doses to about 119 µM), for the others: at the top dose activity, negative = inhibition, hits mostly inhibitors; shares compounds with RECQ1 inh-1; recombinant RECQ1 DNA unwinding, red fluorescence; further: nearly all actives have a fitted effect of over 50% in size
Starred values were filed as active, the others as inactive; i = inactive; ? = inconclusive; . = no result shown; [ ] = remark or other dose. The call rests on the fitted dose curve; in most records, active means well fitted curve in the direction sought with a large enough effect; inconclusive means small, poorly fitted or top-dose-only effect, or another doubt; inactive means no such curve, though single readings can be large; an effect the other way counts as inactive or inconclusive. Unless noted, on the % scale 0 is the no-effect control and ±100 the full control effect; potency means the concentration at half of the fitted maximal effect.

SMILES	TDP1 block	BLM helicase inh	FEN1 inh	RECQ1 inh-1	APE1 inh	RECQ1 inh-2	others
CC(C)(C)c1ccc(C(=O)Nc2ccc(C(=O)OCc3cc(=O)n4ccsc4n3)cc2)cc1	-6%	-4%	-2%	.	.	.
CN(C)c1ccc(-c2cc[nH]c(=O)c2N)cc1	9%	.	.	.	.	.
COc1ccc(N(CC(=O)N2c3ccccc3CC2C)S(=O)(=O)c2c(C)noc2C)cc1 (configuration not stated)	1%	-15%	-24%	?	8%	-18%
CCn1c(SCC(=O)c2ccc(O)c(O)c2)nnc1-c1ccc(C)cc1	-4%	-4%	-5%	10µM*	?	?	RECQ1 conf=?;ADP FP counter=-14%[91.9 µM]
O=S(=O)(c1ccsc1)N1CCN(c2nc(-c3cccs3)nc3ccccc23)CC1	-5%	.	.	.	.	.
CCOC(=O)c1sc2nc(CC(=O)OC)nc(NCc3ccco3)c2c1C	7%	-16%	-12%	-28%	-10%	.
CN(C)c1ccc(C=Nc2cncc3ccccc23)cc1	.	.	3%	.	.	.
COc1ccc(CCN2CC(C(=O)NC3CCCCC3)CC2=O)cc1OC (configuration not stated)	.	-20%	8%	40µM*	?	?
CCOC(=O)C1=C(c2ccccc2)N=c2s/c(=C\c3ccc(O)cc3)c(=O)n2C1c1cccs1 (configuration not stated)	4%	-12%	?	?	0%	16µM*
O=C1CCCC2=C1C1(CCSC1)N=C(Nc1nc3ccccc3o1)N2 (configuration not stated)	0%	.	.	.	.	.
CS(=O)(=O)N(CC(=O)Nc1ccc(CC#N)cc1)c1ccc(C23CC4CC(CC(C4)C2)C3)cc1	3%	-13%	-6%	7.9µM*	5%	?
O=C(CN(c1ccccc1)S(=O)(=O)c1ccccc1)NCCSCc1ccco1	28µM*	-27%	-19%	14µM*	7.9µM*	?	RECQ1 conf=50µM*;ADP FP counter=50µM*
COc1ccccc1CN1C(=O)c2cccc3cccc(c23)C1=O	1%	-1%	0%	25µM*	2%	4%
Cc1cc(N2CCN(c3nc(-c4ccccc4)cs3)CC2)c2ccccc2n1	4%	-11%	7%	8.9µM*	19%	-7%	RECQ1 conf=0%[114 µM];ADP FP counter=-2%[91.9 µM]
C=C1N[C@]2(C(=O)COC(C)=O)[C@@H](C[C@H]3[C@@H]4CCC5=CC(=O)C=C[C@]5(C)[C@H]4[C@@H](O)C[C@@]32C)O1	.	3%	.	.	.	.
Cc1ccc(C2=NN=C(NC(=O)CSc3nnc4c5ccccc5n(C)c4n3)SC2)cc1	3%	-17%	3%	11µM*	15%	.	RECQ1 conf=-2%[114 µM]
CC(Sc1nnc(COc2ccc(Cl)cc2)n1Cc1ccccc1)C(=O)O (configuration not stated)	-5%	3%	3%	-1%	4%	.	RECQ1 conf=17%;ADP FP counter=1%
COc1ccc(C2Nc3ccccc3C(=O)N2Cc2cccc3ccccc23)cc1COc1ccc(NC(C)=O)cc1 (configuration not stated)	2%	.	.	.	.	.
Cc1ccc(-c2nn(CC(=O)NC3CCCCC3)c3c2cnc2ccc(F)cc23)cc1C	5%	-2%	17%	.	.	.
CS(=O)(=O)c1ccc2nc(NC(=O)c3ccc(NS(=O)(=O)c4ccc(F)c(F)c4)cc3)sc2c1	-1%	-12%	-3%	32µM*	-6%	-21%
N#CC1=C(N)n2c(s/c(=C\c3cccs3)c2=O)=C(C#N)C1c1cccs1 (configuration not stated)	-11%	-18%	?	?	-7%	.
COCCCNc1cc(C)nc2ccccc12	-4%	-9%	-3%	-13%	17%	.
COc1ccc(-n2c(N)c(C(=O)NCC3CCCO3)c3nc4ccccc4nc32)c(OC)c1 (configuration not stated)	1%	-10%	-16%	?	?	-20%
COc1ccccc1Nc1nc(NCCO)c2ccccc2n1	3%	3%	.	0%	12%	.
COc1cc(/C=C/C(=O)Nc2nc3ccc(S(=O)(=O)N(C)C)cc3s2)cc(OC)c1OC	3%	5µM*	0%	6.3µM*	-6%	2.2µM*
SMILES	TDP1 block	BLM helicase inh	FEN1 inh	RECQ1 inh-1	APE1 inh	RECQ1 inh-2	others
O=C(Nc1ccccc1-c1ccccc1)c1ccccc1	.	1%	-13%	.	-3%	.
Cc1ccc(NS(=O)(=O)c2cc3c(cc2F)NC(=O)CC3)cc1C	0%	.	.	.	.	.
COc1ccccc1OCC(=O)Nc1cc(NC(=O)COc2ccccc2OC)cc(C(=O)O)c1	1%	-2%	1%	.	-7%	.
CCOC(=O)Cc1cc(=O)c2c(=O)n(-c3ccccc3)[nH]c2[nH]1	2%	-1%	-3%	?	-8%	-1%
Cc1ccc(S(=O)(=O)N2CCN(c3nc(-n4ccnn4)nc4ccccc34)CC2)cc1	.	.	-3%	.	.	.
O=C(COc1ccc(Cl)cc1Cl)NC(=S)Nc1ccccc1C(=O)O	4%	2%	.	9%	11%	.
Cc1ccc(Oc2nc3ccccn3c(=O)c2/C=C(\C#N)C(=O)Nc2c(C)n(C)n(-c3ccccc3)c2=O)c(C)c1	1%	-4%	1%	-1%	2%	.	RECQ1 conf=-2%;ADP FP counter=10%
Cc1ccc2[nH]c3c(=O)n(CC(=O)N(CCN(C)C)Cc4ccccc4)ncc3c2c1	4%	23%	-2%	.	.	.
COc1ccccc1CNc1nc(-c2ccc3c(c2)OCO3)nc2ccccc12	.	-17%	.	?	7%	-13%
C=CCC1(CC=C)CCCN1Cc1nc(COc2ccccc2)no1	1%	-7%	1%	40µM*	-6%	-10%
